# Tested on: VDR:RXRa (NR concentration 270 nM, RXRa partner concentration 90 nM)
# Experiment: PBM binding z-score (relative to random genomic background probes); higher = stronger binding; sequences stand for … in GC…GCGATTGACAGCGTAGAATGAAGG
# Method: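 Protein-binding microarray (Agilent 4x180K custom design, double-stranded 60-nt probes: 5' GC cap, 34-nt variable region, 24-nt constant primer region; full probe sequence given). Purified or IVT nuclear receptor:RXRα heterodimers (3:1 NR:RXRα, mostly 270:90 nM) or homodimers were incubated for 1 h in PBS with 2% milk and no ligand, then detected with Alexa488 antibodies. Fluorescence from o1-orientation probes (~5 replicates averaged) was converted to z-scores against 500 random hg19 background probes. Variable regions are seed direct-repeat (DR0–DR5) sites, all their single-nucleotide variants and half-site ablations.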
row,Sequence,PBM binding z-score
1,CCGACTGGGGCAGAATGGTTACCATACCATCCGG,-0.638
2,AGAAAGAGGGCAATGAGTTGATAGCACGGGTGGC,5.59
3,TGAATGAGGTTATAAGATCAGGGACCGTTGCAAA,1.25
4,TCACATAGGTAAATGCTAGGTGAAAGTCCGATCT,0.334
5,CCTACTGGGCCAAAAAGGTCATTGCTGCCGATAA,4.46
6,TCTTGTAGATCAAGCAGGTTATGAAAGCCTGAGT,0.521
7,CCGAGCAGGCCAATCTGGGTCACTCAAGGCTTGA,0.157
8,GCTCGGAGGACGAGGTCAGAGCTTTGTCCGTAGA,2.2
9,CGTCCAAGGTAAGCAGGTCAGTGAAAGCGACGTG,0.00518
10,CATACTGGGCCAAAGGTCATTGATTCCAATGCTC,5.1
11,CGAACTAGGTCATTGACGGGACAGTGAATAGTAA,1.86
12,GCGACTGGGGCATCAGCAGGTTACTATAACTTAA,0.0645
13,CTACCAAGGTGAACAAGCTCGTTGATTACTATTC,0.121
14,ATCTCTAGGTAATGATAGTTCAGTGAATGCAAAT,0.849
15,CATACAGGGTCAGATAGGCCAGAGTAGGGACGGC,3.2
16,CCTAGTTTGTCAAGGTCACACACGCTATAGGTAC,4.46
17,GCTAGTTGGTCAGTTAAAGGTCACACACCGGTCG,3.95
18,AGTCAAAGTTCATCTAGGTAACGTATGATATGCT,4.91
19,AGAATGAGGTTATTAAGATCAGGGACTTGCGGTC,2.47
20,TCGAGTAGGTTACCAATGGGGCATTCTGCTTTCT,-0.0796

row,Sequence,PBM binding z-score
1,ATATGTAGGTTAAGGGTCATTCTGGTTGGTTCGC,4.92
2,TCCTATAGGTAAAGGTGAAAGTCGAACGATATGA,0.86
3,CCTAGTCGGTCAAGGTCACACACGCTATAGGTAC,4.29
4,CGAACTAGGTCATTGACTGGACAGTGAATAGTAA,1.68
5,ATCTCTAGGTAAGACCCAGTTCAGTGAAGAACGC,1.04
6,ATCGAAAGGTCGAGGAGAGTATAGAGAAAGGGAA,2.64
7,AGAATGAGGTTATACGTAGATCTGGGAAGAAAGT,1.07
8,ATATGTAGGTTAAGGGTTATTCAGGTTGGTTCGC,3.27
9,CGTCCAAGGTCAAAAGTCAGTGAAGAGATGACGG,3.74
10,TCTTGTAGATGAATAGAGGTTAAGAAAGTGCGCT,1.94
11,GGAACGAAGGCATTCGAGTTGATAGCATGGCGAT,-0.337
12,TCATATAGGTAAACAGTTGAAAGTCCGTAAGTTA,1.13
13,GGAAAGAGGGCAAGTTGATAGCAGAGTTTGATGG,1.24
14,TCAGACAGTTGAAGGTAACTCAGGTACGCAGTCG,1.03
15,ACTAGTAGTTGACTTAGGGCAACCGATACGACGC,0.0405
16,CGTCCAAGGTCAAAGTTCAGTGAAGAGATGACGG,5.84
17,AGAATGAGGTTATCAAGATCAGGGAATTGCGGTC,2.56
18,ATCTCTTGGTAAAAGTTCAGTGAATCCCGAGGAT,1.14
19,AGAACGAGGGCATGCTGAGTTGATAGCAGAGTAG,1.5
20,TCATATAGGTAAACAGGTAAAAGTCCGTAAGTTA,1.29

# — the supplement of paper PMC6555819
